Measurements as given in PubChem BioAssay (NCATS).
Results filed as inconclusive are left out. Values without a mark were called inactive. Active and inactive are the calls of the source. Calls come from the whole dose curve; as a rule, active = well fitted inhibition curve with a large enough effect; inconclusive = small, poorly fitted or top-dose-only effect; inactive = flat fitted curve, though single readings scatter. Residues, ends and D or L forms follow the SMILES beside them. *: point of attachment. Cbz = O=C(OCc1ccccc1)*

Legend:
Experiment in all cases: Cytotoxic Profiling of Annotated Libraries Using Quantitative High-Throughput Screening (AID 1296008); note: nearly all actives have a fitted effect of over 60% in size
Settings in all cases: Five cell lines viability, CellTiter-Glo ATP luminescence, 48-72 h; max response: active compounds read low
CRL-7250 = normal cell line; test system: CRL-7250
Summary of the method: (§1)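 Cytotoxicity was measured as CellTiter-Glo ATP luminescence, read after 10 min at room temperature. Compound treatment of the cells lasted 48 or 72 hr at 37 degrees Celsius in a qHTS format.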

HEK293 = test system: HEK293
Summary of the method: as §1

HaCat = test system: HaCat
Summary of the method: as §1

NIH3T3 = test system: NIH3T3
Summary of the method: as §1

KB-3-1 = test system: KB-3-1
Summary of the method: as §1
% is set by controls: 0 for no effect and ±100 for the full control effect; potency is the fitted concentration of half-maximal effect.

Question: With `Cc1cc(Nc2ncc3c(n2)N(C)C(=O)N(c2cc(NC(=O)c4cccc(C(F)(F)F)c4)ccc2C)C3)n(C)n1` as the molecule, how does the Potency (CRL-7250) read?
Answer: Its Potency is 469 nM (active).

Question: What about the Potency (HEK293) of the same molecule?
Answer: Its Potency is 418 nM (active).

Question: And the Potency (HaCat)?
Answer: Its Potency is 833 nM (active).

Question: And the Potency (NIH3T3)?
Answer: Its Potency is 1320 nM (active).

Question: For `COc1ccc(CCC(=O)c2c(O)cc(O[C@@H]3O[C@H](CO)[C@@H](O)[C@H](O)[C@@H]3O[C@@H]3O[C@@H](C)[C@H](O)[C@@H](O)[C@@H]3O)cc2O)cc1O`, which max response (CRL-7250) is on record?
Answer: Its max response is -4.09%.

Question: What about the max response (HEK293) of the same molecule?
Answer: The max response was -11.6%.

Question: And the outcome (HaCat)?
Answer: The outcome was “inactive”.

Question: What about the max response (KB-3-1) of the same molecule?
Answer: The max response was -1.61%.

Question: And the outcome (NIH3T3)?
Answer: The outcome was “inactive”.

Question: For `OC[C@@H](O)[C@@H](O)[C@H](O)[C@@H](O)CO`, which max response (CRL-7250) is on record?
Answer: Its max response is 0.947%.

Question: And the max response (HEK293)?
Answer: The max response was 2.06%.

Question: What about the outcome (HaCat) of the same molecule?
Answer: The outcome was “inactive”.

Question: And the outcome (KB-3-1)?
Answer: Its outcome is “inactive”.

Question: And the max response (NIH3T3)?
Answer: Its max response is -2.12%.

Question: Which max response (CRL-7250) does the source give for `CC1=C(C(=O)Nc2cc3cn[nH]c3cc2F)C(c2ccc(Cl)cc2F)N=C(c2ccnc(Cl)c2)N1` (configuration not stated) here?
Answer: Its max response is -26.3%.

Question: And the Potency (HEK293)?
Answer: The Potency was 13200 nM (active).

Question: And the max response (HaCat)?
Answer: The max response was -46.1%.

Question: And the Potency (NIH3T3)?
Answer: Its Potency is 11800 nM (active).

Question: For `CC(C)C[C@@H](C=O)NC(=O)[C@H](CC(C)C)NC(=O)[C@H](CC(C)C)NC(=O)OCc1ccccc1` (Cbz-Leu-Leu-Leu-aldehyde), which Potency (CRL-7250) is on record?
Answer: The Potency was 1660 nM (active).

Question: What about the Potency (HEK293) of the same molecule?
Answer: The Potency was 1050 nM (active).

Question: And the Potency (HaCat)?
Answer: Its Potency is 3320 nM (active).

Question: And the Potency (NIH3T3)?
Answer: The Potency was 2960 nM (active).

Question: `CC(C)(C)[C@H](NC(=O)c1ccc(N)c(Cl)c1)C(=O)N1CCC[C@@H]1C(=O)N[C@H](C#N)CC(=O)O` was tested. Which outcome (CRL-7250) did it give?
Answer: Its outcome is “inactive”.

Question: And the max response (HEK293)?
Answer: Its max response is -9.49%.

Question: And the outcome (HaCat)?
Answer: Its outcome is “inactive”.

Question: What about the max response (KB-3-1) of the same molecule?
Answer: Its max response is 5.36%.

Question: What about the outcome (NIH3T3) of the same molecule?
Answer: The outcome was “inactive”.

Question: With `CN[C@H]1[C@@H](O)[C@@H]2O[C@@H]3O[C@H](C)CC(=O)[C@]3(O)O[C@@H]2[C@@H](NC)[C@H]1O` as the molecule, how does the max response (CRL-7250) read?
Answer: Its max response is 4.26%.

Question: What about the max response (HEK293) of the same molecule?
Answer: Its max response is -3.13%.

Question: What about the max response (HaCat) of the same molecule?
Answer: The max response was -0.114%.

Question: What about the outcome (KB-3-1) of the same molecule?
Answer: Its outcome is “inactive”.

Question: And the max response (NIH3T3)?
Answer: The max response was 4.68%.
